From PubChem BioAssay (NCATS)
Results filed as inconclusive are left out. Where a call stands in place of a potency, no number is given. The source made the active and inactive calls. Unless noted, the call rests on the fitted dose curve; in most records, active means well fitted curve in the direction sought with a large enough effect; inconclusive means small, poorly fitted or top-dose-only effect, or another doubt; inactive means no such curve, though single readings can be large; an effect the other way counts as inactive or inconclusive.

Assays:
[1] = High Content Imaging Cell-Based qHTS for Inhibitors of the mTORC1 Signaling Pathway in MEF Cells (AID 2667); settings: series mostly up to 38.3 µM;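 further: Tsc2-/- p53-/- MEFs stably re-expressing wild-type Tsc2 exposed 24 h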
Method in brief: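 Immunofluorescence for rpS6 phosphorylation in MEFs of Tsc2-/-, p53-/- background rescued with WT Tsc2. Compound exposure lasted 24 hrs. Inhibition was scored against rapamycin-treated control wells.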

[2] = Cytometry Cell-Based qHTS for Inhibitors of the mTORC1 Signaling Pathway in MEF cells (AID 2668); settings: mTORC1 pathway readout; series mostly up to 38.3 µM;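 further: Tsc2-/- p53-/- mouse embryonic fibroblasts stably re-expressing wild-type Tsc2; percent cells positive for phospho-rpS6 Ser235/236 relative to propidium iodide stain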
Method in brief: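 WT MEFs (Tsc2-/-, p53-/- stably re-expressing WT Tsc2) in DMEM + 10% FBS received compounds 24 hrs after plating, for 24 hrs at 37 degree Celsius. Fixed cells stained with Alexa-488 anti-phospho-rpS6 Ser235/236 and propidium iodide; laser-scanning cytometry read-out.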

[3] = Validation screen for small molecules that induce DNA re-replication in MCF 10A normal breast cells (AID 463097); settings: MCF 10A cells, DNA re-replication phenotype imaging; series mostly up to 46.1 µM; further: nearly all actives have a fitted effect of over 60% in size; further: potency means the concentration at half of the fitted maximal effect
Method in brief: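 Readout: Hoechst nuclear fluorescence intensity, 405 ex / 500-530 em, by scanning plate imager; re-replication scored as increase in nuclei with elevated DNA content. Cells exposed to compound 48 hr, 37 C, 5% CO2 beforehand.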

[4] = target: Ubiquitin carboxyl-terminal hydrolase 2 (Homo sapiens) (UniProt O75604); experiment: qHTS Validation Assay for Inhibitors of Ubiquitin-specific Protease USP2a Using CHOP2 as the Reporter (AID 463106); settings: USP2a cleavage of CHOP2 reporter, enzymatic; series mostly up to 38.3 µM
Method in brief: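 10nM USP2 core + cpd, 30min RT; add 25nM Ub-CHOP2/25nM substrate; 60min RT; FI 485/531nm. Buffer Tris pH 8.0, CaCl2, BME, CHAPS. Norm. to NEM = 100% inhibition; time-zero read flags fluorescent artifacts.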

[5] = target: DNA polymerase III PolC-type (Bacillus subtilis (strain 168)) (UniProt P13267); experiment: qHTS Validation Assay for the Inhibitors of DNA Replication in Gram-Positive Bacteria (AID 485295); settings: Gram-positive bacterial DNA replication assay; series mostly up to 57.1 µM; further: potency means the concentration at half of the fitted maximal effect
Method in brief: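 Reconstituted B. subtilis holoenzyme (Pol III, beta clamp, SSB, primase) was preincubated with compound at room temperature, then given single-stranded circular M13Gori plus dNTPs and NTPs. EDTA-containing PicoGreen stopped the reaction, and dsDNA product was read by fluorescence.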

[6] = target: Tumor susceptibility gene 101 protein (Homo sapiens) (UniProt Q99816); experiment: qHTS Validation Assay for Iinhibitors of HIV-1 Budding by Blocking the Interaction of PTAP/TSG101 (AID 485342; calls by dose curve); settings: TSG101-PTAP binding, fluorescence polarization, 4-point titration; series mostly up to 115 µM
Method in brief: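 Tsg101 binding domain (10 uM final) in pH 7.5 HEPES/NaCl/Tween 20/EDTA/TCEP buffer was mixed with pin-transferred compounds, then FITC-labeled PTAP peptide (50 nM final) was added; after 20 min at r.t., fluorescence polarization was read.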

[7] = qHTS Validation Assay to Find Inhibitors of Chronic Active B-Cell Receptor Signaling (AID 485345; active means well fitted curve in the direction sought with a large enough effect in the main read-out, with a control signal flat, not every such curve was filed as active); settings: ABC-DLBCL cells, chronic BCR signaling reporter, CBG luciferase; series mostly up to 46.1 µM
Method in brief: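 Read-out: ratio of filter-corrected green (IkappaBalpha fusion) to red (native) luciferase signal in doxycycline-induced TMD8 cells after 4 h at 37C. Titration spanned 46 uM–3 nM; Data were normalised to basal cells and 10 uM MG-132 wells.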

[8] = target: Beta-2 adrenergic receptor (Homo sapiens) (UniProt P07550); experiment: qHTS validation assay of beta-arrestin-biased ligands of beta2-adrenergic receptor (AID 485366); settings: cell-based beta-arrestin recruitment to ADRB2, qHTS; series mostly up to 46.1 µM
Method in brief: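 Values derive from curve-fitted %Activity of a luminescent beta-arrestin recruitment reporter; compounds tested up to 46 microM on Tango cells for 18 hr at 37 degrees C, 5% CO2.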

[9] = target: ATP-dependent 6-phosphofructokinase (Trypanosoma brucei brucei) (UniProt O15648); experiment: qHTS Validation Assay to Find Inhibitors of T. brucei phosphofructokinase (AID 485368); further: potency means the concentration at half of the fitted maximal effect; settings: T. brucei PFK enzyme assay, qHTS 7-point titration; series mostly up to 57.5 µM
Method in brief: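 Enzyme reaction in triethanolamine buffer pH 8.0 with 5 mM MgCl2, 0.01% Tween20 and 0.1% BSA; PFK 1.25 nM, F6P 0.5 mM, ATP 0.1 mM, 45 min RT. ADP quantified by ADP-Glo.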

[10] = Quantitative high throughput screen for delayed death inhibitors of the malarial parasite plastid, 96 hour incubation (AID 488745); settings: Plasmodium falciparum growth; series mostly up to 28.7 µM; further: nearly all actives have a fitted effect of over 70% in size; further: potency means the concentration at half of the fitted maximal effect
Method in brief: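 Luciferase-expressing P. falciparum in erythrocytes (2% hematocrit, 0.1% parasitemia) incubated with compound for 96 h at 37 C, 5% CO2, in RPMI 1640 with 0.5% Albumax. Growth inhibition read as decreased luminescence.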

Sequence of Ubiquitin carboxyl-terminal hydrolase 2 (Homo sapiens) (O75604 whole entry, looked up): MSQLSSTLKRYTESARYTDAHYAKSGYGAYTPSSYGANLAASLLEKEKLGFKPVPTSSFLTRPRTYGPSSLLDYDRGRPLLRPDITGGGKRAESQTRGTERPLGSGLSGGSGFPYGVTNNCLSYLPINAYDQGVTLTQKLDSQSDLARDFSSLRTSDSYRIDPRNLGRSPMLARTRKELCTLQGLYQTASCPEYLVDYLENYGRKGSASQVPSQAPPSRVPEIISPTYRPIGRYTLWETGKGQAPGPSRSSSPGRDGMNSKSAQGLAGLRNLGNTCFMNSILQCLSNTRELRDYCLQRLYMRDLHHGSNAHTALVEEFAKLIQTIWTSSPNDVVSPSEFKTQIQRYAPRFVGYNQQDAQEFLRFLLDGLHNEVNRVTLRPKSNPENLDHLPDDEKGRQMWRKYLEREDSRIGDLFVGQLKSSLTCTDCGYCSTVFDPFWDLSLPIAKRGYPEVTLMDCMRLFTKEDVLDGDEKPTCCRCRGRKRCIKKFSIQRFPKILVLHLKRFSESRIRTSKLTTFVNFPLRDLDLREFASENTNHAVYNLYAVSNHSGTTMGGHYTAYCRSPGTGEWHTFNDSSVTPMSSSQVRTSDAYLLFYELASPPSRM
Sequence of Tumor susceptibility gene 101 protein (Homo sapiens) (Q99816 whole entry, looked up, the tested form may be a part): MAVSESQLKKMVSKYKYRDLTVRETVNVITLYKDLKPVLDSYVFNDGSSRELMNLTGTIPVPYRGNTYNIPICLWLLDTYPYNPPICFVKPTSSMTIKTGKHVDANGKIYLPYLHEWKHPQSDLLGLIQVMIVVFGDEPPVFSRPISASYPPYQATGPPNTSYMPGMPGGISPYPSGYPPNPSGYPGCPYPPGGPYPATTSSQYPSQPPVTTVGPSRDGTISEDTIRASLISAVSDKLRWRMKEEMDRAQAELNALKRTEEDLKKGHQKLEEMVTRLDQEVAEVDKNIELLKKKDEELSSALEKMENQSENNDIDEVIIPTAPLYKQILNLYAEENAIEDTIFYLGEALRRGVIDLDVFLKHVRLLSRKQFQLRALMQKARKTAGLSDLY
Sequence of ATP-dependent 6-phosphofructokinase (Trypanosoma brucei brucei) (O15648 whole entry, looked up): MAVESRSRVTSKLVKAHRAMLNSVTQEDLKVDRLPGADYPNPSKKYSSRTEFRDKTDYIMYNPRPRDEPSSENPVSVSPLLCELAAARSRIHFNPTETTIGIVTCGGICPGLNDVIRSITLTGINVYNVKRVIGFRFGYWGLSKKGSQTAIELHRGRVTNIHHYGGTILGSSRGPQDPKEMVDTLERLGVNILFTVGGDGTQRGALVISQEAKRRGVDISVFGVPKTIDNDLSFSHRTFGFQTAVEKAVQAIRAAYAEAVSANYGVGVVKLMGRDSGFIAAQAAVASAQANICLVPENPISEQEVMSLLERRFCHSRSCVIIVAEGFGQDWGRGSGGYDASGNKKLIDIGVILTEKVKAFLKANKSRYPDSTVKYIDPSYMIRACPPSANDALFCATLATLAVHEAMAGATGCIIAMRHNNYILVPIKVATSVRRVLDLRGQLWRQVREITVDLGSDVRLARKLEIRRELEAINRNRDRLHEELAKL
Sequence of Beta-2 adrenergic receptor (Homo sapiens) (P07550 whole entry, looked up): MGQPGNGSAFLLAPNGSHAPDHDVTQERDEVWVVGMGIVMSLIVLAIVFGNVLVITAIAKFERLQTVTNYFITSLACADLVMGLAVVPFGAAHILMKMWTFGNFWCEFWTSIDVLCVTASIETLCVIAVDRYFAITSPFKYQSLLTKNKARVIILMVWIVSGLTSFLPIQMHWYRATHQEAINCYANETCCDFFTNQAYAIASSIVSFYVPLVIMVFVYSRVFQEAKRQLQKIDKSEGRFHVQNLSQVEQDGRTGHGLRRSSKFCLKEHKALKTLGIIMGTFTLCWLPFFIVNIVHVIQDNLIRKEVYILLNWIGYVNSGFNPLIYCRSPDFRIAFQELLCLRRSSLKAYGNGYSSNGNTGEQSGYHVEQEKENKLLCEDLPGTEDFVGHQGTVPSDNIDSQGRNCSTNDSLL
Sequence of DNA polymerase III PolC-type (Bacillus subtilis (strain 168)) (P13267 whole entry, looked up): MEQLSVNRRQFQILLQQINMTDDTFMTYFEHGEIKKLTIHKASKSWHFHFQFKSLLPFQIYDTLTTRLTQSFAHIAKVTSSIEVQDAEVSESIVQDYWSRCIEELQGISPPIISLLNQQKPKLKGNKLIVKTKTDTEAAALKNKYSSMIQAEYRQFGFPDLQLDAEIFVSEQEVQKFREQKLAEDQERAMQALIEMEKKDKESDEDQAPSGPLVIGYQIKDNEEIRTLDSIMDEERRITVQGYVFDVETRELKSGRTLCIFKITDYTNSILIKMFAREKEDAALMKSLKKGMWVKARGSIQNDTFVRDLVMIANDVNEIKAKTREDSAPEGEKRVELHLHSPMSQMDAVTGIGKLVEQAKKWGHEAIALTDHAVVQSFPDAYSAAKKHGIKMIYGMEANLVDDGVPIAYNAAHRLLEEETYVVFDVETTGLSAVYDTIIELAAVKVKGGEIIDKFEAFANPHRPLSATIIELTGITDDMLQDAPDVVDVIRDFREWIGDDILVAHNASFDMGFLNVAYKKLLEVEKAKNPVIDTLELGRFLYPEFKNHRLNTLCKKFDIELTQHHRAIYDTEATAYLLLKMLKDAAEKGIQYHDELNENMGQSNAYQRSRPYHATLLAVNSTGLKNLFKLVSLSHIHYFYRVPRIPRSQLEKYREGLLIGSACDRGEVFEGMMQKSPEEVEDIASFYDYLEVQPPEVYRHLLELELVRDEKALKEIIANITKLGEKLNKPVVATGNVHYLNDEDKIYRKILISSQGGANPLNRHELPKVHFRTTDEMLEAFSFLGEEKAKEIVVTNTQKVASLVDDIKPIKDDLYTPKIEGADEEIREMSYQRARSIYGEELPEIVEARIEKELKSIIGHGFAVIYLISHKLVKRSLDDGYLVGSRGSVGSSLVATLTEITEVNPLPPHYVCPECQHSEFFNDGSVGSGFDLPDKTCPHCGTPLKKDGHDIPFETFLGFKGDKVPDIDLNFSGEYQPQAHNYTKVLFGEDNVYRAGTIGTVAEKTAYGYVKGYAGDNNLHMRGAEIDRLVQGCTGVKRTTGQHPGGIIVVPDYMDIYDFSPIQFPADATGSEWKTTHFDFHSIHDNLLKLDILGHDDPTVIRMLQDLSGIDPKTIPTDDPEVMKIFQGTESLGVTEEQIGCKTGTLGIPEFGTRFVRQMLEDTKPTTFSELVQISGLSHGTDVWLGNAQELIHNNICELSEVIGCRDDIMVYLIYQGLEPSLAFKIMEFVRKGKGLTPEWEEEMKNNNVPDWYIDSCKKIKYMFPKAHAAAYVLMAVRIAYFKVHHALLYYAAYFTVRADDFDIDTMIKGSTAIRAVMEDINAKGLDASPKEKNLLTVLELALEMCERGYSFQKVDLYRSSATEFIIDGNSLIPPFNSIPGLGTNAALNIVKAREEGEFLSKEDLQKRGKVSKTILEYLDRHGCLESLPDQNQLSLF

Row | Structure (SMILES) | Potency [1] | Potency [2] | Potency [3] | Potency [4] | Potency [5] | outcome [6] | outcome [7] | outcome [8] | Potency [9] | Potency [10]
1 | Cc1ccc(C(=O)O[C@H](C(=O)O)[C@@H](OC(=O)c2ccc(C)cc2)C(=O)O)cc1 (tested in a mixture with another compound) | inactive | inactive | inactive | inactive | inactive | inactive | inactive | inactive | inactive | inactive
2 | O=C(O)c1cc(=O)c2c(Cl)cc(Cl)cc2[nH]1 | inactive | inactive | inactive | inactive | inactive | inactive | inactive | inactive | inactive | –
3 | c1ccc(-c2ccccn2)nc1 | inactive | inactive | inactive | inactive | inactive | inactive | inactive | inactive | – | inactive
4 | Clc1ccc(N2CCN(Cc3c[nH]c4ncccc34)CC2)cc1 | inactive | inactive | inactive | inactive | inactive | inactive | – | inactive | – | –
5 | O=C(O)CCCC[C@@H]1CCSS1 | inactive | inactive | inactive | inactive | inactive | inactive | inactive | inactive | – | –
6 | CCCn1c(=O)c2[nH]c(-c3ccc(OCC(=O)NCCN)cc3)nc2n(CCC)c1=O | inactive | inactive | inactive | inactive | inactive | inactive | inactive | inactive | – | –
7 | O=C(O)c1cc(=O)c2ccccc2[nH]1 | inactive | inactive | inactive | inactive | inactive | inactive | inactive | inactive | – | inactive
8 | CCCCN1CCC(n2c(=O)[nH]c3ccccc32)CC1 | inactive | inactive | inactive | inactive | inactive | inactive | inactive | inactive | – | inactive
9 | O=C(O)CNC(=O)C(CS)Cc1ccccc1 (stereo not drawn) | inactive | inactive | inactive | inactive | inactive | inactive | inactive | inactive | – | –
10 | C[N+](C)(CCCCCC[N+](C)(C)CCCN1C(=O)c2cccc3cccc(c23)C1=O)CCCN1C(=O)c2cccc3cccc(c23)C1=O | inactive | inactive | inactive | inactive | 10.6 µM (active) | inactive | inactive | inactive | – | 0.928 µM (active)
11 | Oc1ccc(C2CNCc3sccc32)cc1O (stereo not drawn) | inactive | inactive | inactive | inactive | inactive | inactive | inactive | inactive | – | –
12 | COc1cccc(C(=O)NCCN2CCN(c3ccc(Cl)cc3)CC2)c1 | inactive | inactive | inactive | inactive | inactive | inactive | inactive | inactive | inactive | inactive
13 | CN=c1nc(-c2ccccc2)n(-c2ccccc2)s1 | inactive | inactive | 11.2 µM (active) | inactive | 26.7 µM (active) | inactive | inactive | inactive | 10.7 µM (active) | inactive
14 | O=c1[nH]c2cc([N+](=O)[O-])c([N+](=O)[O-])cc2[nH]c1=O | inactive | inactive | inactive | inactive | inactive | inactive | inactive | inactive | – | –
15 | CN1CCc2cc(NC(=O)Nc3cccnc3)ccc21 | inactive | inactive | inactive | inactive | inactive | inactive | – | inactive | – | –
16 | NC(N)=NC(=O)c1nc(Cl)c(N2CCCCCC2)nc1N | inactive | inactive | inactive | inactive | – | inactive | inactive | inactive | – | –
17 | O=C(O)c1cc([N+](=O)[O-])ccc1NCCCc1ccccc1 | inactive | inactive | inactive | inactive | inactive | inactive | – | inactive | – | inactive
18 | Fc1cccc(/C=N/N=C/c2cccc(F)c2)c1 | inactive | inactive | inactive | inactive | inactive | inactive | – | inactive | inactive | –
19 | O=C(O)/C=C/C(O)c1ccc(Cl)cc1 (stereo not drawn) | inactive | inactive | inactive | inactive | – | inactive | inactive | inactive | inactive | –
20 | CC(C)(C=O)Cc1cc(C(C)(C)C)c(O)c(C(C)(C)C)c1 | inactive | inactive | inactive | inactive | – | inactive | – | inactive | inactive | inactive
21 | Ic1ccc(N2CCN(Cc3c[nH]c4ncccc34)CC2)cc1 | inactive | inactive | – | inactive | inactive | inactive | inactive | inactive | – | –
22 | CC(C)NC[C@@H](O)c1ccc(O)c(O)c1 | inactive | inactive | – | inactive | inactive | inactive | inactive | – | – | –
23 | NC(CCCP(=O)(O)O)C(=O)O (stereo not drawn) | inactive | inactive | inactive | inactive | – | inactive | inactive | inactive | – | inactive
24 | Fc1ccc(C(OCCCc2cnc[nH]2)c2ccc(F)cc2)cc1 | inactive | inactive | inactive | inactive | inactive | inactive | – | inactive | – | –
25 | Cc1cc(NC2CCCCC2)nc(-n2nc(C)cc2C)n1 | inactive | inactive | – | inactive | inactive | inactive | inactive | inactive | – | –
